Measured values taken from PubChem BioAssay AID651956 (Broad Institute, 2012).
Measured potencies and affinities stand elsewhere. Results filed as inconclusive are left out. Calls of active or inactive are those of the source.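 How the source made its calls: active means in every test run, a fitted half-maximal concentration for signal decrease at or below twice the highest tested concentration; inconclusive means runs disagree, flat 30 to 70% decrease, or poor fit; inactive means the rest.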

test: miR-122 activators in hepatoma reporter cells, dose response, cell-based, Huh7 psiCHECK-miR122, Renilla luciferase, cherry-picked (AID 651956); conditions: 48 h; series mostly up to 35 µM;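 further: Renilla luciferase from a miR-122 sensor reporter so lower signal means miR-122 activation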

outcome, inactive:
C[C@@H]1CN([C@@H](C)CO)S(=O)(=O)c2ccc(/C=C/c3ccccc3)cc2O[C@@H]1CN(C)C(=O)NC1CCCCC1, O=C(C1CCOCC1)N1C[C@H]2[C@@H](c3ccccc31)[C@@H](CO)N2Cc1ccccc1, COc1cccc(CNC(=O)C[C@@H]2CC[C@H]3[C@H](COc4ccc(NC(C)=O)cc4C(=O)N3C)O2)c1, C/C=C/c1ccc([C@H]2[C@@H](CO)N[C@@H]2CN(CC)C(=O)CN2CCOCC2)cc1, CN(C(=O)c1ccccc1Cl)C1CCCCC1, COCC(=O)Nc1ccc2c(c1)C(=O)N(C)[C@@H]1CC[C@H](CC(=O)NC3CCCC3)O[C@H]1CO2, CCOc1ccc(CCNC(=O)C2CCN(S(=O)(=O)N3CCC(C)CC3)CC2)cc1OCC, CCN(C[C@H]1N[C@H](CO)[C@H]1c1ccc(-c2ccc(F)cc2)cc1)C(=O)COC, CCCCCn1c(=O)[nH]c2cc(C(=O)NCCN3C(C)CCCC3C)ccc2c1=O (centres undefined), COCC(=O)N(C)C[C@H]1Oc2cc(-c3ccccc3F)ccc2S(=O)(=O)N([C@@H](C)CO)C[C@@H]1C, Cc1[nH]c(=O)c(C#N)cc1-c1ccccc1, C[C@@H]1CN([C@@H](C)CO)S(=O)(=O)c2ccc(C3=CCCCC3)cc2O[C@@H]1CN(C)C(=O)Nc1ccc2c(c1)OCO2, CC(C)C(=O)Nc1ccc2c(c1)C(=O)N(C)[C@H]1CC[C@H](CC(=O)O)O[C@H]1CO2, NS(=O)(=O)c1ccc(Nc2nc(-c3cccnc3)cs2)cc1, C/C=C/c1ccc([C@@H]2[C@@H](CO)N[C@@H]2CN(CC)C(=O)CN2CCOCC2)cc1, COCC(=O)N(C)C[C@@H]1[C@H](c2ccc(-c3ccccc3)cc2)[C@@H](CO)N1C(C)=O, CC(C)C(=O)Nc1ccc2c(c1)C(=O)N(C)[C@H]1CC[C@@H](CC(=O)NCc3ccccc3F)O[C@H]1CO2, CCC(=O)N1[C@H](CO)[C@@H](c2ccccc2)[C@H]1CN(C(C)C)S(C)(=O)=O, O=C(Nc1ccccc1F)N1[C@H](CO)[C@@H]2c3ccccc3NC[C@@H]21, C[C@@H]1CN([C@H](C)CO)C(=O)c2cccc(NC(=O)c3ccc(-c4nccs4)cc3)c2O[C@H]1CN(C)S(=O)(=O)c1ccc(F)cc1, CN1C(=O)c2cc(NC(=O)c3ccccc3F)ccc2OC[C@H]2O[C@H](CC(=O)NCc3ccc4c(c3)OCO4)CC[C@@H]21, COc1ccc(-c2c(-c3ccccc3)c(C(=O)C(=O)NCCCN(C)C)n3ccc4cc(OC)c(OC)cc4c23)cc1OC, Cc1ccc(C(=O)n2nc(-c3ccccc3)nc2NCc2ccco2)cc1, CC(=O)Oc1ccc2c(c1)C(=O)c1ccccc1CO2, CCOC(=O)CSc1nnnn1-c1cccc2ccccc12, COC(=O)C[C@H]1CC[C@@H]2[C@@H](COc3ccc(NC(=O)c4cnccn4)cc3C(=O)N2C)O1, N#CC1=C(N)Oc2c(ccc3cccnc23)C1c1ccccc1 (centres undefined), C[C@@H]1CN([C@@H](C)CO)S(=O)(=O)c2ccc(-c3ccccc3F)cc2O[C@@H]1CN(C)Cc1cccnc1, COC(=O)c1cc(NS(=O)(=O)c2ccc3c(c2)CCC(=O)N3)cc(C(=O)OC)c1, O=c1c2cc(N3CCOCC3)ccc2[nH]c(=S)n1CCCN1CCCC1, Cc1cc(C)cc(NC(=O)Nc2ccc3c(c2)C(=O)N(C)[C@@H]2CC[C@H](CC(=O)O)O[C@@H]2CO3)c1, CN1C(=O)c2cc(NC(=O)C3CC3)ccc2OC[C@@H]2O[C@H](CC(=O)NCCN3CCCC3)CC[C@H]21, COC(=O)C[C@@H]1CC[C@@H]2[C@H](COc3ccc(NC(=O)c4ccc(F)c(F)c4)cc3C(=O)N2C)O1, COCC(=O)N(C[C@H]1[C@H](c2ccccc2)[C@H](CO)N1C(=O)NC(C)C)C(C)C, CNC(=O)C[C@@H]1CC[C@@H]2[C@@H](COc3ccc(NC(=O)NC(C)C)cc3C(=O)N2C)O1, c1ccc(-c2nnc3n2CCCC3)cc1, COc1ccc(C#Cc2ccc3c(c2)O[C@@H](CN(C)C(=O)CN2CCOCC2)[C@@H](C)CN([C@H](C)CO)S3(=O)=O)cc1, C[C@H](CO)N1C[C@H](C)[C@H](CN(C)Cc2ccccc2)Oc2cc(/C=C/c3ccccc3)ccc2S1(=O)=O, O=C(Nc1ccc(Cl)c(C(F)(F)F)c1)c1ccco1
